Measurements published in PubChem BioAssay (NCI).
About 83,000 compounds went through this panel and 20% of them were active in at least one assay; those are over-represented in the sample as a whole.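 Each cell line was grown in a 96-well plate and treated with one concentration of compound for 48 hours. Values below 10 were considered active.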 Activity calls are given as the source filed them.

What was measured:
Experiment in all cases: NCI-60 one-dose screen, 48 h (100 = growth as untreated, 0 = no growth, -100 = all killed)
Settings in all cases: 10 µM unless noted
[1] = system: DU-145 prostate
[2] = system: K-562 leukemia
[3] = system: MDA-MB-231 breast
[4] = system: RXF 393 renal
[5] = system: SF-268 CNS
[6] = system: SF-295 CNS
[7] = system: SF-539 CNS
[8] = system: UACC-257 melanoma
[9] = system: M14 melanoma
[10] = system: HCT-15 colon
[11] = system: HT29 colon
[12] = system: SNB-75 CNS
[13] = system: SNB-19 CNS
[14] = system: U251 CNS
[15] = system: PC-3 prostate
[16] = system: SK-MEL-5 melanoma
[17] = system: UACC-62 melanoma
[18] = system: LOX IMVI melanoma
[19] = system: SK-MEL-28 melanoma
[20] = system: MALME-3M melanoma

Measured: growth

CCCCCCCCCCCCCCCCCC1=NCCN1CS(=O)(=O)O
active: [2] -10.9% | [3] -15.8% | [5] -24.5% | [11] 2.18% | [18] -2.88%
inactive: [1] 33.7% | [4] 69.9% | [6] 74.6% | [7] 61.2% | [8] 91.8% | [9] 34.6% | [10] 41% | [12] 60.9% | [13] 80.4% | [14] 64.5% | [15] 39% | [16] 87.3% | [17] 88.9% | [19] 103%

CC1(C)NC(=S)NC1=O
inactive: [1] 116% | [2] 89% | [20] 106% | [4] 105% | [5] 111% | [6] 95.7% | [7] 111% | [8] 106% | [9] 98.5% | [10] 102% | [11] 105% | [12] 89.9% | [14] 98.4% | [15] 95.5% | [16] 101% | [17] 108% | [18] 97.5% | [19] 110%

COc1ccc2sc(-n3nc4nc5n(c(=O)c4c3N)-c3ccccc3Sc3ccccc3-5)nc2c1
inactive: [1] 99.7% | [2] 47.9% | [3] 47.5% | [4] 93.8% | [5] 86.8% | [6] 65.8% | [7] 104% | [8] 89.6% | [9] 77.1% | [10] 82.6% | [11] 73.6% | [12] 73.8% | [13] 79.7% | [14] 82.2% | [15] 48.7% | [16] 41.1% | [17] 64.1% | [18] 79.8% | [19] 92.6%

COc1ccc(Cn2cc3c(c2-c2ccc(O)cc2)CCc2cnoc2-3)cc1
active: [4] 6.55% | [6] -24.6% | [7] -16.2% | [9] 9.96%
inactive: [1] 20.2% | [2] 12% | [3] 18% | [5] 45.5% | [8] 70.8% | [10] 21.3% | [11] 19.9% | [12] 19.1% | [13] 47.1% | [14] 27.6% | [15] 27% | [16] 19.2% | [17] 44.5% | [18] 35.4% | [19] 54.3%

COc1ccc2oc(=O)cc(CN3C(=O)S/C(=C\c4ccc(Cl)cc4)C3=O)c2c1
inactive: [1] 96.5% | [2] 64.1% | [3] 108% | [4] 116% | [5] 92.2% | [6] 92% | [7] 99.6% | [8] 103% | [9] 96.2% | [10] 92.3% | [11] 103% | [13] 99% | [14] 101% | [15] 91.8% | [16] 101% | [17] 83.1% | [18] 95.2% | [19] 101%

CCCCN(CCC)CCCCCCCCCCN1CCCc2ccccc21
inactive: [1] 77.1% | [2] 17.5% | [20] 74.3% | [4] 109% | [5] 75.7% | [6] 83.6% | [7] 101% | [8] 106% | [9] 88.6% | [10] 78.8% | [11] 21.8% | [12] 89% | [14] 87.7% | [15] 45.8% | [16] 98.8% | [18] 67.8% | [19] 118%

Cc1nnc(-c2cc3c(ccc4ccccc43)oc2=O)c2cn(-c3ccc(Cl)cc3)nc12
inactive: [1] 107% | [2] 80.6% | [3] 77.5% | [4] 103% | [5] 87.3% | [6] 95.9% | [7] 114% | [8] 109% | [9] 98.1% | [10] 87.4% | [11] 95.4% | [12] 82.4% | [13] 96.4% | [14] 87.1% | [15] 88.6% | [16] 96% | [17] 90.9% | [18] 79.9% | [19] 118%

COc1ccc(CN2C(=O)/C(=C\C(=O)c3ccc(OCCN4CCCC4)cc3)c3ccccc32)cc1
active: [2] -25.9% | [11] 9.12%
inactive: [1] 71.9% | [3] 93% | [4] 65.2% | [5] 84.3% | [6] 93.9% | [7] 86.6% | [8] 105% | [9] 79.6% | [10] 37.3% | [12] 73.2% | [13] 97.1% | [14] 87.3% | [15] 84% | [16] 92.7% | [17] 88.7% | [18] 31.7% | [19] 103%

Oc1ccc2ccccc2c1/C=N\Nc1ccccn1
inactive: [2] 16.1% | [3] 25.1% | [4] 18.3% | [5] 16.8% | [8] 12.9% | [10] 28.7% | [11] 111% | [13] 27.8% | [14] 21.3% | [15] 45.1% | [16] 13.3% | [19] 38.9%
active: [1] 4.84% | [6] -42.7% | [7] -4.88% | [9] -22.5% | [17] 0.907% | [18] -4.69%

NNC(=S)N1N=C(c2cc3ccccc3o2)CC1c1c[nH]c2ccccc12 (centres undefined)
inactive: [1] 50.9% | [3] 41.6% | [4] 77.7% | [5] 29.6% | [6] 38.9% | [7] 57.9% | [8] 64.2% | [9] 52.1% | [10] 30.4% | [11] 34.1% | [12] 88.4% | [13] 35.5% | [14] 36% | [15] 29.2% | [16] 42.1% | [17] 15.4% | [18] 26% | [19] 40.2%
active: [2] 9.64%

COc1ccc(OC)c(Cn2cc3c(c2-c2ccccc2)CCc2cnoc2-3)c1
inactive: [1] 94.7% | [2] 16.6% | [3] 64.7% | [4] 80% | [5] 71.8% | [6] 22.8% | [7] 54.9% | [8] 79.5% | [9] 50.7% | [10] 45.5% | [11] 30.4% | [12] 55.9% | [13] 65.5% | [14] 53.4% | [15] 41.1% | [16] 40.2% | [17] 48.1% | [18] 61.6% | [19] 65.9%

COc1ccc(/C=C(/C(=O)N2CCN(c3ccc(C)cc3)CC2)c2cc(OC)c(OC)c(OC)c2)cc1N
active: [1] 5.56% | [7] -4.4% | [9] 3.96% | [11] 3.34% | [12] 9.7% | [15] 9.56% | [16] -30.7%
inactive: [2] 11.2% | [3] 33.6% | [4] 55.2% | [5] 25.6% | [6] 15.4% | [8] 73.8% | [10] 11.8% | [13] 33.6% | [14] 22% | [17] 40% | [18] 22.2% | [19] 54.3%

c1ccc(-c2cn3ccnc3c(-c3ccc4ncn(C5CCCCC5)c4c3)n2)cc1
inactive: [1] 70.7% | [2] 29.4% | [3] 58.5% | [4] 55% | [5] 78.2% | [6] 60.2% | [7] 72.2% | [8] 94.8% | [9] 61.8% | [10] 48.4% | [11] 51.7% | [12] 55.6% | [13] 77.1% | [14] 62.7% | [16] 63.5% | [17] 34.4% | [18] 60.4% | [19] 82%
active: [15] 7.96%

CC(=O)c1nn(-c2ccc(C)cc2)cc1C(=O)c1cc2c(ccc3ccccc32)oc1=O
inactive: [1] 110% | [2] 81.2% | [3] 73% | [4] 126% | [5] 99.5% | [6] 92.1% | [7] 94.1% | [8] 104% | [9] 91.3% | [10] 99.3% | [11] 92.4% | [12] 66.4% | [13] 92.6% | [14] 104% | [15] 87.9% | [16] 95.6% | [17] 78.3% | [18] 90.5% | [19] 96.7%

COc1cc(CNC(=O)CCCC/C=C/C(C)C)ccc1OCc1nnc(Nc2ccccc2F)o1
inactive: [1] 88.7% | [2] 60.4% | [3] 63.9% | [4] 68.8% | [5] 45.5% | [6] 48% | [7] 48.2% | [8] 98.2% | [9] 99.7% | [10] 90.1% | [11] 89.9% | [12] 57.8% | [13] 58.6% | [14] 84% | [15] 72.5% | [16] 86.6% | [17] 65.5% | [18] 83.4% | [19] 85.2%

CCNc1nnc(COc2ccc(CNC(=O)CCCC/C=C/C(C)C)cc2OC)o1
inactive: [1] 109% | [2] 91.6% | [3] 104% | [4] 120% | [5] 97.1% | [6] 97.1% | [7] 104% | [8] 105% | [9] 102% | [10] 96.9% | [11] 105% | [12] 86.2% | [13] 104% | [14] 98.3% | [15] 104% | [16] 102% | [17] 95% | [18] 93.2% | [19] 104%
